According to PubChem BioAssay (NCATS):
Inconclusive results are not listed. Values without a mark were called inactive. Calls come from the whole dose curve; as a rule, active = well fitted inhibition curve with a large enough effect; inconclusive = small, poorly fitted or top-dose-only effect; inactive = flat fitted curve, though single readings scatter.

Assay: qHTS to identify inhibitors of the type 1 interferon - major histocompatibility complex class I in skeletal muscle: primary screen against the NCATS Pharmaceutical Collection (AID 1347407)
Conditions: human skeletal muscle cells, IFN-b-induced MHC-I HiBiT luminescence, 24 h; series mostly up to 45.9 µM; activity change, negative = inhibition: at the top concentration
Outline: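 Immortalized human myoblasts (C25cl48) with HiBiT knocked into endogenous HLA-B*08:01 were stimulated with 4 ng/ml IFN-beta and treated with compounds (8-point, 1:5, top 46 uM final) for 24 h at 37 C; HiBiT lytic luminescence read.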
% is set by controls: 0 for no effect and ±100 for the full control effect.

SMILES | activity change, negative = inhibition
[Cl][In]([Cl])[Cl] | -12.6% [at 92.2 µM]
N[C@@H](CSSC[C@H](N)C(=O)O)C(=O)O | 0.957% [at 0.727 µM]
Cc1cccc(Nc2cc(Cl)nc(SCC(=O)O)n2)c1C | -22.6%
Nc1ccc(S(=O)(=O)Nc2ccccc2)cc1 | -13.6%
CCN(CC)CCSC(=O)C(c1ccccc1)c1ccccc1 | -1.26%
COc1cc(C)c(Cc2cnc(N)nc2N)cc1OC | -2.85%
Cc1ncc(COP(=O)(O)O)c(C=O)c1O | 1.47%
Nc1ccc(S(=O)(=O)Nc2ccc(Cl)nn2)cc1 | 2.97%
Cc1c(Cl)cccc1Nc1ccccc1C(=O)O | -26.1%
O=S(=O)(O)c1cc(I)c(O)c2ncccc12 | 2.63%
CCCCCCCCCCCCCCCCCCOCC(O)CO (centres undefined) | -5.35%
CCCOC(=O)c1ccccc1 | -7.93%
O=C1O[C@H](CO)[C@@H](O)[C@H](O)[C@H]1O | -14.3%
CCCCN(CCCC)CCCOC(=O)c1ccc(N)cc1 | 0.733%
Cc1ncc([N+](=O)[O-])n1CC(O)CCl (centres undefined) | -2.64%
CC1(C)S[C@@H]2[C@H](NC(=O)Cc3ccccc3)C(=O)N2[C@H]1C(=O)O (tested in a mixture with another compound) | -2.87%
C[C@H]1O[C@H](O[C@H]2[C@H](O)[C@@H](O)[C@@H](O[C@H]3[C@H](O)[C@@H](O)[C@H](O)O[C@@H]3CO)O[C@@H]2CO)[C@H](O)[C@@H](O)[C@@H]1N[C@H]1C=C(CO)[C@@H](O)[C@H](O)[C@H]1O | 4.45%

SMILES | activity change, negative = inhibition
N[C@H]1C(O)O[C@H](CO)[C@@H](O)[C@@H]1O (some centres undefined) | -5.51%
C[C@]12CC[C@@H]3c4ccc(O)cc4CC[C@H]3[C@@H]1CC[C@@H]2OC(=O)CCC1CCCC1 | -2.21%
CC1CC(OC(=O)C(O)c2ccccc2)CC(C)(C)N1C (centres undefined) | -4.89%
CC12CCC(CC1)C(C)(C)O2 | -0.113%
O=C(O)[C@H](O)c1ccccc1 | 15.7%
CCCCCCCCCCCCOS(=O)(=O)O | -4.43%
C[C@H](N)[C@H](O)c1cccc(O)c1 | -14.4%
NS(=O)(=O)c1cc2c(cc1C(F)(F)F)NC(Cc1ccccc1)NS2(=O)=O (centres undefined) | -5.2%
O=Cc1ccccc1C=O | 10.7%
CN(C)CCCO[C@@H]1[C@H]2OC(C)(C)O[C@H]2O[C@@H]1C(O)CO (some centres undefined) | -12.9%
NC(CSCC(=O)O)C(=O)O (centres undefined) | 4.63%
O=c1[nH]c(=O)c2[nH]c(=O)[nH]c2[nH]1 | -11.3% [at 9.18 µM]
O=C(O)c1ccccc1O | -7.88%
CC1(C)OC(=O)NC1=O | 0.0854%
COC(=O)C1=C(C)NC(C)=C(C(=O)OC)C1c1ccccc1[N+](=O)[O-] | -21.8%
COc1ccccc1O | 13.6% [at 92.2 µM]
O=c1cc[nH]c(=O)[nH]1 | -5.7%
